Assay outcomes as filed in PubChem.
Pf Dd2 inh = Plasmodium falciparum Dd2 growth inhibition; P. falciparum Dd2 growth, SYBR Green, 72 h; Potency, µM (titrated, usually from 28.9 µM), usual class: inhibitors; 120,000 compounds, 4.3% hits; active = well fitted inhibition curve with a large enough effect; also: nearly all actives have a fitted effect of over 65% in size
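Infected erythrocytes (Dd2, 0.3% parasitemia, 2.5% hematocrit final) are added to compound in RPMI-1640/Albumax II medium, grown 72 h at 37C in low oxygen, then lysed with saponin/Triton-X containing SYBR Green and read by fluorescence.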
Of the large screens only hits and unclear results are named; the others gave an inactive call; ! = not active in a repeat. This is one part of a sample in which hits are shown more often than they occur.

O=C(O)C1=NOC2CN([S+](=O)([O-])c3cccs3)CC12 (centres undefined)	none
CC1CCCN(CCCNC(=O)c2ccc3c(c2)N(Cc2ccc(Cl)cc2)C(=O)c2ccccc2S3(=O)=O)C1 (centres undefined)	none
COc1ccc(N2CCN(C3CCCN(C(=O)C(C)(C)N)C3)CC2)cc1 (centres undefined)	none
Cc1ccc(OCC(=O)c2ccc3c(c2)N(CCCC(=O)N2CCCC2)C(=O)CO3)cc1C	none
COc1ccccc1NC(=O)c1c(NC(=O)COc2ccccc2)sc2c1CCCCC2	none
CCOC(=O)c1cccc(NC(=O)c2ccc3nc(C(C)C)oc3c2)c1	none
COc1ccccc1-c1ccc(CN2CCCC(c3nc4ccc(F)cc4c(=O)[nH]3)C2)cc1 (centres undefined)	Pf Dd2 inh 8.9µM!
COc1cc(F)c(C(=O)N2C[C@@H](C(=O)O)[C@H](c3ccccc3)C2)c(F)c1	none
OCCC1CN(c2nc(-c3ccccc3)nc3c2CCC3)CCN1C1CCCC1 (centres undefined)	Pf Dd2 inh 10µM
Cn1ccc2c(C(=O)NCc3cccnc3)nc(-c3cncnc3)cc21	none
CCOc1ccc2c(n1)CCN(C(=O)c1cnccn1)C2	none
Cc1nnc2n1CCC(N(C)S(=O)(=O)c1cccnc1)CC2 (centres undefined)	none
Cc1ncc(CN2CCC(C(=O)Nc3cccc(-c4cc5ccccc5[nH]4)c3)CC2)cn1	Pf Dd2 inh 8.91µM
O=C(NCCC1CCCCC1)c1ccc2nccn2c1	none
COC(=O)CNC(c1ccccc1)c1cc(Br)ccc1NC(=O)c1ccc(Cl)cc1 (centres undefined)	none
O=C1COc2ccc(-c3ccncc3)nc2CN1Cc1ccc(F)cc1	none
CCN(Cc1ccccc1)S(=O)(=O)c1ccc2[nH]c3c(c2c1)CCCCC3	Pf Dd2 inh 12.6µM
O=C(c1noc2c1CCCC2)N1CCOc2ccc(CN3CCN(c4ccccn4)CC3)cc2C1	none
Cc1ccc(N2Cc3c(ncnc3N3CCN(C)CC3)N(C)CC2=O)cc1	none
CCOC(=O)c1c(C)oc2nc(C)nc(NCc3ccccc3OCC)c12	Pf Dd2 inh 8.91µM
CCOc1cc(=O)n2c(c1C(=O)Nc1ccc(C)cc1Cl)CCCC2	none
CC(C)(C)CN1CCNC(=O)C1CC(=O)O (centres undefined)	none
CCc1ccccc1NC(=O)c1sc(-n2nc(C)c(Cc3ccc4c(c3)OCO4)c2C)nc1C	Pf Dd2 inh 4µM
CCOc1ccccc1N1CC(c2nc3ccccc3n2Cc2c(C)cc(C)cc2C)CC1=O (centres undefined)	none
O=C(c1ccccc1F)N1CCc2nc(-c3ccc(Cl)cc3)nc(-c3ccccc3)c2C1	none
CC(C)(C)c1nc(C(=O)NCc2ccc(F)cc2)n2ccccc12	none
Cc1ccc(NC(=O)C2CCCN2S(=O)(=O)c2cccc3nsnc23)c(Br)c1 (centres undefined)	Pf Dd2 inh 7.1µM
CCN(C(=O)CSc1nc2ccccc2nc1Cc1ccccc1OC)c1ccccc1	none
Cn1cccc1CN1CCC2(CC1)COc1ccccc1C(=O)N2	Pf Dd2 inh 5.6µM
Cc1cccc(-n2ncc(C(=O)N3CCN(C(=O)c4ccco4)CC3)c2C2CCN(C(=O)OC(C)(C)C)CC2)c1	none
COc1cc(NC(=O)CSc2c3c(nc4ccccc24)CCC3)cc(OC)c1OC	none
COc1ccc(C(=O)NCC(=O)N2CCCCCCNC(=O)CC2c2ccccc2)cc1F (centres undefined)	none
COc1ccc(CN(Cc2ccco2)c2cnc(S(C)(=O)=O)nc2C(=O)Nc2ccc(C)c(Cl)c2)cc1	Pf Dd2 inh 10µM
CCc1noc(-c2nc(Cc3cccc(F)c3)no2)n1	none
COc1ccc(Cl)cc1NC(=O)Cn1nc(C(F)(F)F)c2c1CCCC2	none
CCN(CC)CCSc1nnc2c3cc(F)ccc3n(CC)c2n1	none
Cc1cccc(NC(c2cccc(Cl)c2)c2ccc3cccnc3c2O)n1 (centres undefined)	Pf Dd2 inh 2.5µM
CCc1nc2c(NS(=O)(=O)c3cccnc3)cccn2n1	none
O=[S+]1([O-])NCC2(CCN(Cc3ccc(OC(F)(F)F)cc3)C2)Nc2ccccc21 (centres undefined)	none
Cc1noc([C@@H]2CN(C(=O)c3cc(C)oc3C)C[C@H]2CO)n1	none
O=C1NCCCCCCN(Cc2ccncc2)[C@@H]2CN(S(=O)(=O)c3cccnc3)CC[C@H]12	none
CC(C)(C)CC(=O)N1CCN(c2nc(-c3ccccc3)nc3c2CCC3)CC1	none
Cc1ccc(Cl)cc1NC(=O)N1CCCC(Cn2cnc3cccnc32)C1 (centres undefined)	none
CCC(=O)N1CCc2c(C(=O)NCc3ccncc3)cccc21	none
CC(=O)c1c(C)nn(CC(=O)N2CCOC(C(=O)O)C2)c1C (centres undefined)	none
COc1cccc(C(=O)N2CCC(C(NC(=O)c3cccc(C)c3)C(=O)N3CCCC3)CC2)c1 (centres undefined)	none
O=C1NCC2(CCN(CC3CCCCC3)CC2)Oc2ccccc21	none
COCC(=O)Nc1ccc(-c2noc([C@@H]3CCCN3Cc3cccnc3)n2)cn1	Pf Dd2 inh 8.91µM
CCOc1ccccc1CN1CCc2nc(N3CCN(c4ccccc4F)CC3)ncc2C1	Pf Dd2 inh 8.9µM
O=C(CC1CCN(S(=O)(=O)c2ccc3c(c2)CCCC3)C1)NCc1ccccc1 (centres undefined)	none
O=C(c1n[nH]c(=O)c2ccccc12)N1CCN(C(=O)N2CC3CC(C2)[C@H]2CCCC(=O)N2C3)CC1 (some centres undefined)	none
CCCS(=O)(=O)N[C@@H]1CN(c2ncccn2)C[C@H]1CN(C)C	none
CC1(CCCCN2CCOCC2)COc2ccc(C(=O)Nc3ccccc3)cc2N1 (centres undefined)	none
O=C(NCCc1ccccc1)[C@@H]1C[C@@H](c2ccc(F)cc2)N([S+](=O)([O-])c2cccnc2)C1	none
Cc1cccc(-n2cc(CN3CCCC(C)(O)C3)c(-c3cccc(F)c3)n2)c1 (centres undefined)	Pf Dd2 inh 8.9µM
CCOc1ccc(CN(CCc2ccc3c(c2)OCO3)Cc2cccc(OC)c2)cc1	none
CN(C)C[C@@H]1CN(S(C)(=O)=O)C[C@H]1NC(=O)c1ccc(F)cc1F	none
CN1C(=O)[C@@H]2C[C@@H](CN2Cc2ccccc2)Oc2ccccc21	none
NC(=O)[C@H](Cc1cccs1)NC(=O)C1=C[C@@H](NC(=O)CC2(CC(=O)O)CCCC2)[C@@H](O)[C@H](O)C1	none
O=C(C1CC(=O)N(c2n[nH]c3cccc(F)c23)C1)N1CCSCC1 (centres undefined)	none
CC(=O)C1=C(c2cccc([N+](=O)[O-])c2)N(C(C)=O)n2c(nnc2-c2ccc(C)cc2)S1	none
COc1ccccc1CN1Cc2cc(NC(=O)Cc3ccc(F)cc3)ccc2OC(C)C1=O (centres undefined)	none
COCCCNC(=O)CSc1nc2c(sc3ccccc32)c(=O)n1CCCC(=O)NCCOC	none
COc1cccc(C(=O)N2C(C(=O)NCc3ccccc3F)COC23CCC(C)CC3)c1 (centres undefined)	none
O=C(N[C@H]1C[C@H]2C(=O)Nc3ccccc3C(=O)N2C1)c1ccccc1	none
COc1ccccc1C(=O)NC[C@@H]1C=C(C)[C@H](CC(=O)N2CCCC2)C[C@H]1C(C)C	Pf Dd2 inh 13µM
Cc1ccc(C)c(S(=O)(=O)c2cn(C)c3cc(N4CCCCC4C)c(F)cc3c2=O)c1 (centres undefined)	Pf Dd2 inh 11.2µM
COCC(=O)NC1CCCc2c1[nH]c1ccc(F)cc21 (centres undefined)	none
Cc1ccc(Cl)cc1N1CCN(C(=O)c2cnn(C(C)(C)C)c2C2CCN(C(=O)OC(C)(C)C)CC2)CC1	Pf Dd2 inh 7.9µM
COc1ccc(CCC(=O)N2CCCN(C)c3ccccc32)cc1	none
COc1ccccc1-c1nc(C(=O)NC2CC2)n2ccncc12	none
CCN(CC)C(=O)c1cc2c(s1)CCC(C(=O)Nc1ccc(OC)c(F)c1)C2 (centres undefined)	none
COc1cncc([C@@H](NC(=O)CCc2c(C)noc2C)C2CC(O)C2)c1 (some centres undefined)	none
